# High-throughput results as filed in PubChem BioAssay.
# FBPA coupling cs = counter-screen for Giardia aldolase inhibitors: coupling enzyme system; coupling enzyme system counterscreen, AmpLite Red fluorescence; activity change, negative = inhibition, % at 58.2 µM, hits read low; 290,000 tested, 0.67% active; AID 2472; in the data active means activity change below about -30%
#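 Counterscreen of the coupled detection system alone, without aldolase: glyceraldehyde-3-phosphate coupling enzymes plus AmpLite Red readout. Compounds at 57.5 uM final, 10 min RT preincubation, 20 min RT reaction, fluorescence 525/598 nm.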
# USP1 inh = USP1/UAF1 (human) deubiquitinase inhibition; Potency, µM (series often up to 57.1 µM), usual class: inhibitors; recombinant USP1/UAF1, Ub-Rhodamine cleavage fluorescence; AID 743255; 390,000 tested, 0.23% active; O94782; further: nearly all actives have a fitted effect of over 60% in size
# Target sequence (O94782 whole entry, looked up): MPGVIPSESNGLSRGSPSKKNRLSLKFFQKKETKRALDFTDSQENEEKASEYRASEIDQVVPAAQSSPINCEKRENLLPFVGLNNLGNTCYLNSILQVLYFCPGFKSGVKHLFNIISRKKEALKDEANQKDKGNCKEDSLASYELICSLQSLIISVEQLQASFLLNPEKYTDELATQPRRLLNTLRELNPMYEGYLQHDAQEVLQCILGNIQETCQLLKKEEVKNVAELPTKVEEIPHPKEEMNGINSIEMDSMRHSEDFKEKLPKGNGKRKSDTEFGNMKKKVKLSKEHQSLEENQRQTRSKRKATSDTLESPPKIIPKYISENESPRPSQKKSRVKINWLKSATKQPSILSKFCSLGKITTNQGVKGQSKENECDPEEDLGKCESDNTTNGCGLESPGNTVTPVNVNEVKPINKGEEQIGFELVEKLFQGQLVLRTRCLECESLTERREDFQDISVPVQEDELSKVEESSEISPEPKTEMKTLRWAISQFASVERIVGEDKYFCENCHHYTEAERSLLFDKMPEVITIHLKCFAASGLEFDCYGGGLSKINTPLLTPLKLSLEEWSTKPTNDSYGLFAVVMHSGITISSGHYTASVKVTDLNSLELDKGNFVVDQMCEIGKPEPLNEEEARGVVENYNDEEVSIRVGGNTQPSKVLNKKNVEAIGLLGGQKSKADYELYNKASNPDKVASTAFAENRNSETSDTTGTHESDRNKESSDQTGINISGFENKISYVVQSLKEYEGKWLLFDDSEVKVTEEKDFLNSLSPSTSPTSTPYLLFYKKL
#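 In this screen, compounds sit with the deubiquitinase complex (1nM) for 15 min at room temperature before Ub-Rho is added at 150nM final. Fluorescence rise is then followed for 6 reads every 60 seconds.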
# VDR inh = inhibitors of human vitamin D receptor | P11473 | Potency, µM, actives largely listed as inhibitors | 400,000 tested, 0.93% active | AID 504847 | VDR-SRC2-3 peptide fluorescence polarization, 2 h
#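 VDR–SRC2-3 interaction, FP format. Cmpds 23 nl via pintool, brief spin, 2 h ambient incubation.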
# GALK inhibitor = galactokinase (human) inhibition | P51570 | Purified GALK, Kinase-Glo residual ATP luminescence | Potency, µM (highest dose often 57.5 µM), actives largely listed as inhibitors | 270,000 tested, 0.007% active
#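 Kinase-Glo Plus luminescence measured ATP left after a 1 h room-temperature reaction. The reaction used 5 nM GALK, 100 uM galactose and 35 uM ATP at pH 8.0 (20 mM HEPES, 5 mM MgCl2, 60 mM NaCl, 1 mM DTT, 0.01% BSA).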
# USP2a inh = USP2a (human) protease inhibition; O75604; Potency, µM (series often up to 38.3 µM), hits mostly inhibitors; USP2 core, Ub-CHOP2 coupled fluorogenic reporter, 485/531; 330,000 tested, 0.01% active
#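 USP2 core (10nM final) preincubated 30min RT with compound in 20mM Tris-HCl pH 8.0, 2mM CaCl2, 2mM beta-mercaptoethanol, 0.05% CHAPS; 25nM Ub-CHOP2 plus 25nM reporter substrate added, fluorescence (Ex485/Em531) read after 60min.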
# PLK1 PBD inh = blocks phosphopeptide binding to human PLK1 polo-box domain | P53350 | Plk1 PBD binding of FITC phosphopeptide, fluorescence polarization | Potency, µM, actives largely listed as inhibitors | 360,000 tested, 2.8% active | AID 720504; further: series mostly up to about 57 µM; nearly all actives have a fitted effect of over 65% in size
# Hits are given with their value; 0 = inactive; ? = inconclusive; - = no result shown; ! = repeats disagree. This is a sample that favours compounds with a hit; in the whole collection about 3.2% have one here. Unless noted, the call rests on the fitted dose curve; in most records, active means well fitted curve in the direction sought with a large enough effect; inconclusive means small, poorly fitted or top-dose-only effect, or another doubt; inactive means no such curve, though single readings can be large; an effect the other way counts as inactive or inconclusive.
SMILES,FBPA coupling cs,USP1 inh,VDR inh,GALK inhibitor,USP2a inh,PLK1 PBD inh
COc1ccc(CS(=O)(=O)CC(C)(O)c2ccccc2)cc1 (centres undefined),0,0,0,0,0,0
Cc1noc(C)c1C(=O)OCC(=O)Nc1c(F)cccc1F,0,0,50.1µM,0,0,8.44µM
C=CCNc1nc(N2CCCC2)nc2ccccc12,0,0,0,0,0,0
O=C1C2C3C=CC(CNS(=O)(=O)c4ccccc4)(O3)C2C(=O)N1c1ccc(Cl)cc1 (centres undefined),0,0,79µM,-,0,0
CC(C)n1c(SCC(N)=O)nc2c1c(=O)[nH]c(=O)n2C,0,0,0,0,0,0
COc1ccc(S(=O)(=O)N2CCC(C(=O)N[C@H](C(=O)NCc3ccco3)C(C)C)CC2)cc1,-,0,0,0,0,0
COc1cc2c3nnc(-c4ccccc4)c-3cn(Cc3ccc(F)cc3)c2cc1OC,0,0,0,0,0,0
COC(=O)/C(=C/c1ccccc1)NC(=O)c1ccco1,0,0,0,0,0,0
COc1ccc(-c2cn3cc(Cl)ccc3n2)cc1OC,-32,0,0,0,0,0
Cn1c(SCC(=O)NC2CC2)nnc1-c1ccccc1,-,0,0,0,0,0
CC(C)C(=O)NC(Nc1cc(C(F)(F)F)ccc1Cl)C(Cl)(Cl)Cl (centres undefined),0,0,0,0,0,0
O=c1ccc2[n+]([O-])c3ccc(O)cc3oc-2c1,0,0,11µM,0,0,0
O=C(Nc1ccccn1)c1ccc(NC(=O)c2ccco2)cc1,0,0,0,0,0,0
CC(C)COC(=O)c1ccc2c(c1O)C(=O)c1ccccc1C2=O,-41,0,0,0,0,0
CN(C)c1ccc(C(=S)Nc2ccccc2)cc1,0,0,0,0,0,0
CC1(C)CC(=O)C2=C(C1)Nc1ccccc1N(C(=O)C1CC1)C2c1ccco1 (centres undefined),0,0,0,0,0,9.5µM
CCOC(=O)C1=C(C)N=c2s/c(=C\c3ccc(C(=O)O)cc3)c(=O)n2C1c1ccc(F)cc1 (centres undefined),0,0,?,0,0,30µM
CCCC(C)c1nnc(NC(=O)CCS(=O)(=O)Cc2ccccc2)s1 (centres undefined),0,0,?,0,0,13µM
Cc1cccc(-c2nsc(SCC(=O)NCc3ccco3)n2)c1,0,0,0,0,0,21µM
CCc1ccc(NC(=O)Nn2cnnc2)cc1,-,0,0,0,0,0
Cc1cccc(-c2nsc(SCC(=O)c3ccc(Cl)cc3)n2)c1,0,0,0,0,0,17µM
O=C(NC1CCCC1)c1ccc2nc[nH]c2c1,0,0,0,0,0,0
Cc1ccc(NC(=O)CSc2nnc([C@H](C)NC(=O)OC(C)(C)C)o2)c(C)c1,0,0,0,0,0,0
COC(=O)CC1C(=O)NCCN1C(=O)CSc1nc2ccccc2s1 (centres undefined),0,0,?,0,0,13µM
COc1ccc(/C=C(/NC(=O)c2ccccc2)C(=O)NC2CCS(=O)(=O)C2)cc1 (centres undefined),0,0,?,0,0,15µM
SMILES,FBPA coupling cs,USP1 inh,VDR inh,GALK inhibitor,USP2a inh,PLK1 PBD inh
CCOC(=O)CNC(=O)CSc1nnc(SCC(=O)NCC(=O)OCC)s1,0,0,0,0,0,0
COc1ccc(S(=O)(=O)N(CC(=O)NC2CC3CCC2C3)c2ccccc2OC)cc1 (centres undefined),0,0,?,0,0,26.7µM
CCCOC(=O)c1c(NC(=O)CSc2nc(-c3ccco3)cc(C(F)(F)F)n2)sc(C(=O)OC)c1C,0,0,0,0,0,0
Cc1[nH]c2ccccc2c1CC#N,0,0,0,0,0,0
CC1=NN(c2ccccc2)C(=O)/C1=C/c1cccc(C)c1,0,0,50.1µM,0,0,2.12µM
Cc1ccc(C(=O)NNC(=O)c2ccncc2)cc1C,0,0,0,0,0,0
Cc1ccccc1-c1cc(C(=O)Nc2sc(C(=O)OC(C)C)c(C)c2C#N)c2ccccc2n1,0,?,?,0,0,10.6µM
COc1cccc(NC(=O)CSc2nc3ccccc3n2C)c1,0,0,0,0,0,17µM
COc1ccc(CCN2C(=O)CN(C3CCCCCC3)C(=O)C2c2ccc(Cl)cc2)cc1OC (centres undefined),-,0,0,-,-,-
Cc1cccc(NC2=C(C#N)C(=O)NC3(CCCC3)S2)c1,0,0,20µM,0,0,0
CC(C)(C)OC(=O)N1CCC[C@H]1c1nnc(SCc2c(Cl)cccc2Cl)o1,0,0,0,0,0,0
Cc1cc(NC(=O)CN(C)CCOc2ccccc2)ccc1Br,0,0,0,0,0,0
CCN(CC)c1ccc(/C=N/NC(=O)c2ccc3c(c2)OCCO3)cc1,0,0,0,0,0,0
CC(=O)c1ccccc1OC(=O)COc1ccc(Cl)cc1C,0,0,?,0,0,21µM
CCCCC1=CC2=CC(=O)C(C)(OC(=O)CC)C(=O)C2=CN1C1CCCCC1 (centres undefined),0,?,0,0,0,0
COc1cc2[nH]c3c(=O)n(CCN(C(C)C)C(C)C)cnc3c2cc1OC,-45,0,0,0,0,0
COc1ccc(O[C@H]2C=C[C@@H](c3ccccc3)O[C@@H]2CO/N=C\[C@@H](C)[C@H](OCc2ccccc2)C(C)C)cc1,0,-,-,-,-,-
COc1ccc(S(=O)(=O)N2CCC(C(=O)Nc3cccc(Cl)c3)CC2)cc1OC,0,0,0,0,0,0
CC(=O)c1cc(F)c(N2CCN(C(=O)c3ccco3)CC2)cc1C,0,0,0,0,0,0
CCOc1ccc(C(=O)NCCCN2CCOCC2)cc1OCC,0,0,0,0,0,0
COc1ccc(/C=C/C(=O)c2cc(F)ccc2OC(=O)c2ccccc2)cc1OC,-,0,40µM,-,-,0
O=C1CCCC2=C1C(c1cccs1)Nc1ccc3ncccc3c12 (centres undefined),0,0,0,0,0,0
CN(CC(=O)Nc1ccccc1Br)C(=O)CNC(=O)c1cccs1,-,0,0,-,0,0
Cc1cc(C)nc(N2CCC(C(=O)NNC(=O)c3ccc(Cl)cc3)CC2)n1,0,0,0,0,0,0
Cc1ccc(NC(=O)CC2SC(=O)N(c3ccccc3)C2=O)cc1 (centres undefined),0,0,28µM,0,0,6.7µM
O=C1Nc2ccccc2C1(O)C/C(=N/O)c1ccccc1 (centres undefined),0,0,?,0,0,27µM
